Measured values reported in the supplement of paper PMC6555819.

tested on: VDR:RXRa (NR concentration 270 nM, RXRa partner concentration 90 nM); assay: PBM binding z-score (relative to random genomic background probes); higher = stronger binding; sequences stand for … in GC…GCGATTGACAGCGTAGAATGAAGG
Protocol: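 Protein-binding microarray (Agilent 4x180K custom design, double-stranded 60-nt probes: 5' GC cap, 34-nt variable region, 24-nt constant primer region; full probe sequence given). Purified or IVT nuclear receptor:RXRα heterodimers (3:1 NR:RXRα, mostly 270:90 nM) or homodimers were incubated for 1 h in PBS with 2% milk and no ligand, then detected with Alexa488 antibodies. Fluorescence from o1-orientation probes (~5 replicates averaged) was converted to z-scores against 500 random hg19 background probes. Variable regions are seed direct-repeat (DR0–DR5) sites, all their single-nucleotide variants and half-site ablations.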

| Sequence | PBM binding z-score |
| --- | --- |
| AGTCAAAGTTCACTAGGTATCGTAAGATTCAGCT | 3.89 |
| TAGCCTAGGGCAGATCGGGCCAGTATACGCTATA | -0.562 |
| ACTAGTTGGTCAGCTCAGGTCACACACAATTCGG | 2.23 |
| TGTCAAAGTTCAAAGGTAACCTAAGTATCCACAC | 5.12 |
| GCAGAAAGGTGAAACGCAGGTAACTCAGGGTGGC | 0.145 |
| ACGATTAGTTGAGACGAGGGCAACCGATAGGTTG | 0.249 |
| GCTATTCGTTGAAAGGGCAACCGAATGATTCTCG | 0.306 |
| CAAACTAGGTCACAGAGCTCAAAGTCCGTGCGTA | 3.09 |
| TAGCCTAGGTAATGGGCCAGTATACCACGCGAAC | -0.466 |
| TTACCAAGGTGAGCTGAGGTAGTTGATCCAACTC | -0.45 |
| GCTCGGAGGAGAAGGTCAGAGCTTTGTCCGTAGA | 0.324 |
| CGTCCAAGGTCAGGAGGTCAGTGAAAGCGACGTG | 4.66 |
| ACTTACGGGTCAACGAGGTTATAGCTCGCGTATA | 7.8 |
| GCTCTTAGTTGAAAGGGCAACCGAATGATTCTCG | 0.445 |
| CCTAGCTGGTCAAGGTCACACACGCTATAGGTAC | 3.75 |
| CCTACAGGGCCATTCAGAGGTCATTGATCATATG | 4.57 |
| ATATGTAGGTAAAGGGTCATTCAGGTTGGTTCGC | 5.54 |
| CCTGCTAGGTCAATGGTCAGCCAAAGCAGCTCGC | 0.672 |
| AGAATGAGGTTCAGATCAGGGAAACAGAATACAT | 0.949 |
| GGAACGAGGGCATAGTTGATAGCATCTGTCGACG | 0.655 |

| Sequence | PBM binding z-score |
| --- | --- |
| ACTAGCAGGCCAACTTTGGGTCACTCAAACAAAG | 0.536 |
| CAGCCTAGGTCAGGGCAAGTATAGGAGGAACGTT | 0.782 |
| CCTGCTTGGTCAATGGTCAGCTAAAGCAGCTCGC | -0.576 |
| CTTCCAAGGTCAAAGGTCAGTGAAGAGATGACGG | 6.57 |
| ATCGAAAGGTCGACGTGAGTATAGAGAAAGGGAA | 2.53 |
| AGTCAAAGTTCATCTAGGTGACGTAAGATATGCT | 4.96 |
| TCATATAGCTAAAGGTGAAAGTCGAACGATATGA | 0.865 |
| GCTAGCAGGCCATTTGGGTCACTCTATGACGGGC | 0.648 |
| CCTCGGAGGACATCAGGAGGTCAGAGCTGCCAGA | 1.99 |
| GTACCAAGGTGAATAGGTCGATGATGAGTAGGCG | 0.674 |
| TCATAGAGGTAATACAGGTGAAAGTCGGCATCTA | 1.07 |
| GCTGCTAAGTCAGGTTGGTCAGCTAACGGGTACG | -0.547 |
| ATCTCTAGGTAATAAGTTCAGTGAAAGAGAGGAC | 1.9 |
| CAAACTAGGTCAAAGGTCAATGTCGAGCCAACCA | 6.33 |
| AATCAAAGTTCAGGACGAGGTAACGTAAAGCACG | 3 |
| CCTACTGGGCCAAAAAGGTCATTTATGCCGATAA | 4.44 |
| CGTCCAAGGTCAGAAGGTCAGTGAAAGCGACGTG | 4.14 |
| AGCTCTAGGTAAAGTTCAGTGAAAGATCGATAGA | 1.08 |
| ATCTCTAGGTAAAGTTCGGTGAAAGATCGATAGA | 0.603 |
| ATATGTAAGTTACATCCGGGTCATTCAGGCTATG | 3.56 |
